This passage reports result_ITMP results from article PMC13083723 (Patterns, 2026).

Each structure is given as a SMILES string. Hit rate of the full screen: of about 5,400 compounds, about 190 (3.5%) showed an effect of 50% or more. Shown is part of a subset that was picked to be rich in strong results. Positions of bridges follow the written chain, without caps; N, C: chain ends. Non-standard residues stand in square brackets, D forms with d. Residues, ends and D or L forms follow the SMILES beside them. ξ: configuration not given here. *: point of attachment. Heptanoyl(5-Me) = CCC(C)CCCC(=O)*; ξThr(3R) = C[C@@H](O)C(N)C(=O)O; Dab = NCC[C@H](N)C(=O)O

This assay has as its system Vero-E6. Briefly: primary screen, phospholipidosis by LipidTOX staining; higher = more effect of the substance. The note with it: 10 µM. In a few lines:
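Drug-induced phospholipidosis detected with HCS LipidTOX Red reagent in Vero-E6 cells. Compounds tested at 10 μM, with amiodarone (10 μM) as positive control and DMSO (0.1 v/v %) as vehicle.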
Regarding `CCc1cccc(CC)c1N=C1NCCN1`, the result_ITMP is listed as -5.43%.
The same measure for `c1ccc(Oc2nc(NC3CCCCC3)c3nc[nH]c3n2)cc1`: -2.48%; for `Nc1ccc(C(=O)[O-])c(O)c1`: -0.28%.
Then `CN1CCN(CCCN2c3ccccc3Sc3ccc(Cl)cc32)CC1`, with 38.9%.
The same measure for `CN(C(=O)CN1C(=O)COc2cc(Cl)c(Cl)cc21)[C@@H](CN1CCCC1)c1ccc(-c2cccc(C(N)=O)c2)cc1`: 41.8%; for `Cc1cnc(Nc2ccc(N3CCN(C)CC3)cc2)nc1Nc1cccc(S(=O)(=O)NC(C)(C)C)c1`: 21.8%.
Turning to `COc1cc(C(=O)NC2CCN(C)CC2)c(F)cc1Nc1ncc2c(n1)N(C1CCCC1)CC(F)(F)C(=O)N2C`, the result_ITMP is reported as 69.4%.
`O=C(N[C@H]1CN2CCC1CC2)c1cc2cccc(Cl)c2s1`: the result_ITMP amounted to 100%.
Take `C/C(=C\CNc1ncnc2nc[nH]c12)CO`: the result_ITMP is -1.84%.
Then `C1Cc2[nH]nc(-c3nnn[nH]3)c2C1`, with -1.64%; and `Cc1cc2nc3c(=O)[nH]c(=O)nc-3n(C[C@@H](O)[C@@H](O)[C@@H](O)COP(=O)([O-])O)c2cc1C`, with 1.6%; and `C/N=C(/NS(=O)(=O)c1ccc(Cl)cc1)N1CC(c2ccccc2)C(c2ccc(Cl)cc2)=N1` (racemic), with -1.59%.
The same measure for `CCCCCCCCC(=O)N[C@H](CN1CCCC1)[C@H](O)c1ccc2c(c1)OCCO2`: 63.4%.
On to `S=C(NC1CCCCC1)N1CCC(c2c[nH]cn2)CC1`, for which the result_ITMP is 1.61%.
The same measure for `C[C@H](CCC(=O)O)[C@H]1CC[C@H]2[C@@H]3C[C@H](O)[C@@H]4C[C@H](O)CC[C@]4(C)[C@H]3CC[C@]12C`: 1.59%; for `C#C[C@]1(OC(C)=O)CCC2C3CCC4=C/C(=N/O)CCC4C3CC[C@@]21CC` (stereo partly drawn): 1.9%; for `OCCN1CCN(CC/C=C2/c3ccccc3Sc3ccc(Cl)cc32)CC1`: 17.9%.
Then `Fc1cc(F)c2c(c1)[C@H]1C=CC[C@H]1C(c1cccnc1)N2` (mixture of isomers), with -14.4%.
As to `O=C(Nc1ccc2c(O)cc(S(=O)(=O)[O-])cc2c1)Nc1ccc2c(O)cc(S(=O)(=O)[O-])cc2c1`, the result_ITMP is reported as -7.47%.
The same measure for `CO/N=C(\C(=O)N[C@@H]1C(=O)N2C(C(=O)[O-])=CCS[C@H]12)c1csc(N)n1`: -1.89%.
Then `COc1ccc(CCN(C)CCCOc2ccc(S(=O)(=O)c3c(C(C)C)c4ccccc4n3C)cc2)cc1OC`, with 84.7%; and `CC/C(=C(\c1ccccc1)c1ccc(OCCN(C)C)cc1)c1ccccc1`, with 49.4%.
The same measure for `COc1cc(N2CCC(N(C)C)CC2)ccc1Nc1ncc(Cl)c(Nc2ccccc2P(C)(C)=O)n1`: 51.8%; for `CC(C)Cc1ccc(C(C)C(=O)O)cc1` (stereo not drawn) [R4A_0001344_001 / SPE_A17655518]: -3.6%.
Consider `Oc1ccnc(S)n1`, for which the result_ITMP is recorded as -2.88%.
Then `O=C(N[C@H]1CN2CCC1CC2)c1ccc(Cl)cc1`, with -0.98%; and `CC[C@H]1[C@@H](O)[C@@H]2[C@H](CC[C@]3(C)[C@@H]([C@H](C)CCOS(=O)(=O)[O-])CC[C@@H]23)[C@@]2(C)CC[C@@H](O)C[C@@H]12`, with -1.93%.
Then `CO/N=C(/C(=O)N[C@@H]1C(=O)N2C(C(=O)[O-])=C(CSc3nc(=O)c([O-])nn3C)CS[C@H]12)c1csc(N)n1`, with -8.18%.
The same measure for `COc1cc(N2CCOCC2)ccc1Nc1ncc(Cl)c(Nc2ccccc2NS(C)(=O)=O)n1`: 51.4%; for `Cn1cc(C(=O)C(=O)N[C@H]2CN3CCC2CC3)c2ccccc21`: 4.71%; for `c1ccc(CNCc2ccc(CN3CCCNCCNCCCNCC3)cc2)nc1`: -2%.
On to `CC1(C)[C@@H]2CC[C@@]1(C)C(=O)C2` [R4A_0000828_001 / SPE_K10034334], for which the result_ITMP was -2.3%.
The same measure for `OC(CNc1ccccc1)Cn1c2ccc(Br)cc2c2cc(Br)ccc21` (stereo not drawn): -2.55%; for `CCC(C)CCCC(=O)N[C@@H](CCN)C(=O)N[C@H](C(=O)N[C@@H](CCN)C(=O)N[C@H]1CCNC(=O)[C@H]([C@@H](C)O)NC(=O)[C@H](CCN)NC(=O)[C@H](CCN)NC(=O)[C@H](CC(C)C)NC(=O)[C@@H](CC(C)C)NC(=O)[C@H](CCN)NC1=O)[C@@H](C)O` (stereo partly drawn) [R4A_0005175_001 / SPE_A36456202] ({Heptanoyl(5-Me)}-[Dab]T[Dab][Dab][Dab][dL]L[Dab][Dab]T; lactam 4-C): -0.45%.
The same measure for `C[C@@H]1NC(=O)[C@@H]2CCCN2C(=O)[C@H](CC(N)=O)NC(=O)[C@@H]2CSSC[C@H](N)C(=O)N[C@H]3CSSC[C@H](NC1=O)C(=O)NC([C@@H](C)O)C(=O)NCC(=O)N[C@H](C(=O)N[C@@H](Cc1ccc(O)cc1)C(=O)O)CSSC[C@H](NC(=O)[C@H](Cc1ccc(O)cc1)NC(=O)[C@H](CCC(=O)O)NC3=O)C(=O)N2` (stereo partly drawn) (H-CCEYCCNPAC[ξThr(3R)]GCY-OH; disulfide 1-6, 2-10, 5-13): -6.32%.
The same measure for `CN1CCN(CCCN2c3ccccc3Sc3ccc(C(F)(F)F)cc32)CC1`: 81.3%.
`Cc1nc(=O)c2c([nH]1)CCSC2`: the result_ITMP was -2.05%.
With `C[C@@H]1N=C(N)NC(N(C)C)=N1`, the result_ITMP was found to be -2.11%.
Regarding `CNCCCN1c2ccccc2CCc2ccccc21`, the result_ITMP is 36.6%.
